VACV Venus inh: qHTS for Stage-Specific Inhibitors of Vaccinia Orthopoxvirus: Venus Reporter Primary qHTS; Vaccinia virus Venus reporter expression, fluorescence; Potency, µM (titrated, usually from 36.5 µM), for the others: at the top dose activity change, negative = inhibition, hits mostly inhibitors; actives 0.46% (n = 330,000); AID 720580, 2013; calls by dose curve; tested in A549 cells; note: potency is the fitted concentration of half-maximal effect; nearly all actives have a fitted effect of over 30% in size
HCMV inh: qHTS Assay for inhibitors of the human cytomegalovirus (HCMV); HFF cells, HCMV-luciferase reporter, 72 h; stronger effect = lower value; activity change, negative = inhibition, % at 57.5 µM; actives 4.5% (n = 410,000); in the data active = activity change below about -60%; inconclusive = no clear call, values can overlap the other calls; inactive = above about -39%
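HFF cells seeded 16 h at 37C, treated with compounds, infected with luciferase-reporter HCMV at MOI 1 PFU/cell; luciferase read at 72 h post infection, normalized to buffer-only and Salinomycin controls.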
FMDV antiviral: High Throughput Screening for Foot and Mouth Disease Virus Antivirals; FMDV antiviral cell-based qHTS; Potency, µM (titrated, usually from 57.9 µM), inactives show at the top dose activity change, negative = inhibition, most hits filed as inhibitors; actives 1.2% (n = 410,000); AID 1159524, 2015; calls by dose curve; tested in HEK293T cells; note: read-out not given here; potency is the fitted concentration of half-maximal effect; nearly all actives have a fitted effect of over 45% in size
Marburg entry inh: qHTS for inhibitors of binding or entry into cells for Marburg Virus; Potency, µM (top dose mostly 37.8 µM), for the others: at the top dose activity change, negative = inhibition, hits mostly inhibitors; actives 1.8% (n = 300,000); Marburg virus pseudotyped entry inhibition, cell reporter; calls by dose curve; tested in HEK293 cells; note: potency is the fitted concentration of half-maximal effect
Vaccinia mCherry: qHTS for Stage-Specific Inhibitors of Vaccinia Orthopoxvirus: mCherry Reporter Primary qHTS; Vaccinia virus mCherry reporter infection, fluorescence; Potency, µM (doses to about 36.5 µM), for inactives: at the highest dose activity change, negative = inhibition, usual class: inhibitors; actives 0.63% (n = 310,000); AID 720579, 2013; calls by dose curve; tested in A549 cells; note: potency is the fitted concentration of half-maximal effect; nearly all actives have a fitted effect of over 35% in size
LASV entry inh: qHTS for Inhibitors of binding or entry into cells for Lassa Virus; Lassa virus pseudotype entry inhibition, cell reporter; Potency, µM (highest dose often 37.9 µM), without a hit: at the highest dose activity change, negative = inhibition, usual class: inhibitors; actives 1.2% (n = 300,000); AID 540256, 2011; calls by dose curve; tested in HEK293 cells; note: potency is the fitted concentration of half-maximal effect; nearly all actives have a fitted effect of over 50% in size
* marks the source's active call; other numbers are inactive results; i = inactive; ? = inconclusive; nt = not tested or not shown; + = active, no number; ! = a repeat was not active; [ ] = remark or other dose. Rows were chosen to be rich in hits. Some 6.5% of all compounds tested hit in one or more screens of this group. % is set by controls: 0 for no effect and ±100 for the full control effect.

SMILES	VACV Venus inh	HCMV inh	FMDV antiviral	Marburg entry inh	Vaccinia mCherry	LASV entry inh
Cc1ccc(-c2onc(C)c2C)cc1S(=O)(=O)N1c2ccccc2CC1C (configuration not stated)	-30%	-39	?	nt	?	-21%[46.1 µM]
CC1=Nc2cc(C(=O)NCCCOC(C)C)ccc2Sc2ccccc21	-24%	+	8%	?	-3%	?
CCc1cccc(C)c1NC(=O)CN(C)S(=O)(=O)c1cccc2nsnc12	-13%	-10	-21%	0%[46.1 µM]	-12%	-2%[46.1 µM]
O=C1CCC[C@H]2[C@@H](Cc3ccccc3)[C@@H](NS(=O)(=O)c3ccc([N+](=O)[O-])cc3)CC[C@]23CCCN13	nt	-30	nt	nt	nt	nt
Cc1cccc(Nc2nc(N)c([N+](=O)[O-])c(N3CCCC(C)C3)n2)c1 (configuration not stated)	10µM*	-77*	22µM*	?	13µM*	?
CC(C)(C)c1nc(SCC(=O)NNC(=O)c2ccccc2)c2ccccc2n1	-30%	-63*	0%	?	?	nt
Cc1ccc2nc(SCC(=O)N3CCOc4ccc(CN5C[C@@H](C)O[C@@H](C)C5)cc4C3)[nH]c2c1	-3%	nt	-3%	nt	-13%	nt
COc1ccc(CNC(=O)CCC(=O)N2CCSc3ccccc32)cc1	5%	0	-11%	nt	-15%	5%[46.1 µM]
COc1ccc2c(c1)cc1c(=O)n(CC(=O)NC3CC3)nc(C)n12	-4%	11	-24%	3%[46.1 µM]	-6%	nt
CCn1c(SCC(=O)N/N=C/C=C/c2ccco2)nc2ccccc21	nt	28	-20%	-21%	nt	-9%
Nc1nc(-c2ccccn2)nc(N)c1Cc1c(F)cccc1Cl	-23%	-96*	3%	?	?	?
Nc1c2c(nc3sc4c(c13)CCCC4)CCCCC2	-19%	56	-19%	7%	nt	?
Cc1cc(C)cc(Nc2ccc3nonc3c2[N+](=O)[O-])c1	-11%	-83*	?	-20%	-15%	3%
COc1cc(/C=C(/NC(=O)c2ccccc2)C(=O)Nc2ccccc2)c([N+](=O)[O-])cc1OC	-12%	29	-15%	3%	i	8%
COC(=O)[C@]12CCCCC=C1N(Cc1ccc3c(c1)OCO3)C(=O)[C@H](CC(=O)NCc1cccc3ccccc13)C2	?	-61*	-11%	nt	?	nt
COc1cc(NC(=O)c2nnn(CC(=O)Nc3cc(C)ccc3C)c2N)cc(OC)c1	-3%	-70*	0%	nt	i	-8%[46.1 µM]
CC(=O)C1=C(c2ccccc2)N(C(C)=O)n2c(nnc2C2CCCCC2)S1	-6%[7.34 µM]	-95*	-27%	nt	-13%[7.34 µM]	?
Cc1nn(C)c(C)c1S(=O)(=O)N(CC(=O)N1CCN(c2ccccc2)CC1)c1ccc(C(C)C)cc1	-15%	-1	-23%	12%[46.1 µM]	-15%	3%[46.1 µM]
Fc1ccc(N2CCN(Cc3ccc4c(c3)CN(Cc3cccn3-c3cccnc3)CCO4)CC2)cc1	-4%	nt	?	nt	-5%	nt
Cc1ccc2nc(-c3cccc(Cl)c3)c(Nc3ccc4c(c3)OCO4)n2c1	3%	27	31%	2%[46.1 µM]	0%	16%[46.1 µM]
O=[N+]([O-])c1ccc(Oc2ccc(S(=O)(=O)N3CCCCC3)cc2)cc1	-10%	-63*	?	?	-13%	-9%
C[C@@H]1CN([C@@H](C)CO)S(=O)(=O)c2ccc(C#CC3CCCCC3)cc2O[C@@H]1CN(C)Cc1cccnc1	10µM*	-22	-14%	nt	?	nt
COc1cc(NC(=O)c2ccc(C)cc2)ccc1NC(=O)c1cc2ccccc2o1	1%	9	-9%	-25%	-5%	-3%
O=C(CC1(O)C(=O)N(Cc2ccccc2)c2ccc(Br)cc21)c1ccccc1 (configuration not stated)	-12%	14	6%	-28%[46.1 µM]	-1%	-25%[46.1 µM]
Clc1ccc(COc2cccc(CNCc3ccncc3)c2)cc1	-22%	-75*	?	0%[46.1 µM]	-20%	?
SMILES	VACV Venus inh	HCMV inh	FMDV antiviral	Marburg entry inh	Vaccinia mCherry	LASV entry inh
Cc1cc(C)cc(N(C(=O)c2snc(C(N)=O)c2N)C(C(=O)NCC2CCCO2)c2cccs2)c1 (configuration not stated)	-12%	-93*	-11%	?	-23%	?
COc1ccc(-c2cc(-c3nc4ccccn4c3NCc3ccccc3)ccc2OC)cc1	11µM*	-79*	3.5µM*	nt	?	nt
CNC(=O)Oc1ccc(-c2cn3cc(C)ccc3n2)cc1	-10%	-24	13µM*	0.65µM*	-29%	0.32µM*
CC(=O)c1ccccc1OCC(O)CN1CCN(c2ccccn2)CC1 (configuration not stated)	-9%	-35	-16%	-5%[46.1 µM]	-2%	4%[46.1 µM]
COc1ccc(N(C)S(=O)(=O)c2cccc(C(=O)NC3CCC(C)CC3)c2)cc1 (configuration not stated)	-22%	-62*	-19%	?	i	?
O=C(/C=C/c1ccccc1)c1ccc2c(c1)OCO2	nt	73	0%	nt	nt	nt
CN(C)CC/C=C1\c2ccccc2Sc2ccc(Cl)cc21	?	-7	-23%	?	?	?
O=[N+]([O-])c1ccccc1-c1cc(-c2ccccc2)on1	nt	57	nt	nt	nt	nt
CCOc1cccc(/C=N/N2CCN(c3ccc(Cl)cc3)CC2)c1O	nt	-94*	?	nt	nt	nt
CC(C)c1nc(SCC(=O)Nc2ccc(N(C)C)cc2)c2ccccc2n1	nt	-77*	?	nt	nt	nt
Cc1nn(CCCC(=O)NCCc2ccccc2)c(=O)c2nccn12	11%	-98*	3%	nt	15%	nt
C#CCN1C(=O)C(O)(CC(=O)c2ccc(OC)c(OC)c2)c2ccccc21 (configuration not stated)	nt	26	?	?	nt	-18%
C[C@]12CCC(=O)C[C@@H]1CC[C@@H]1[C@@H]2CC[C@]2(C)[C@@H](C(=O)COC(=O)CCC(=O)O)CC[C@@H]12	-22%	-61*!	-15%	0%[46.1 µM]	-17%	4%[46.1 µM]
Cc1cc(C2=NNC(=NC3CCCCC3)SC2)c(C)n1-c1c(C)n(C)n(-c2ccccc2)c1=O	-30%	-22	-1%	-41%	-21%	3%
NC(=O)N/N=C/c1c(Sc2nnnn2-c2ccccc2)nc2ccccn2c1=O	nt	-73*	?	nt	nt	nt
COc1ccc(CNCc2c(C(=O)O)c(C)n(Cc3ccccc3C)c2C)c(OC)c1	-8%[7.34 µM]	84	36%	-15%[46.1 µM]	-18%[7.34 µM]	-12%[46.1 µM]
Cc1nc(-c2ccc(-c3ccc(C(=O)N4CCc5cc6c(cc54)C4(CCN(C)CC4)CO6)cc3)c(C)c2)no1	nt	nt	-17%	5µM*	nt	nt
CCOc1ccc(NC(=O)c2cc(S(=O)(=O)N3CCCCC3)c[nH]2)cc1	-9%	-65*!	18%	nt	?	-13%[46.1 µM]
CCOc1ccc(OCC)c(NC(=O)CCc2c(C)nc3c(c2C)c(=O)n(C)c(=O)n3C)c1	5%	-1	?	-10%[46.1 µM]	-1%	11%[46.1 µM]

Screening data (PubChem)
